HTR5A ag – counter-screen for OPRM1-OPRD1 agonists: human HTR5A agonism; P47898; HTR5A agonist assay, luminescence, cell-based; activation, % at 9.3 µM; 0.61% of 340,000 active; AID 504692; in the data active = activation mostly above about 9.5%, no sharp cut-off; inactive = mostly below about 7.6%;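 also: 0% = cells with vehicle only and 100% = reference agonist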
MOR-DOR ag – agonists of human mu-delta opioid receptor heterodimerization. activation, % at 9.3 µM. cells, OPRM1-OPRD1 heterodimerization, luminescence. 0.3% of 340,000 active; in the data active = activation above about 18%;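 also: 0% = vehicle-treated cells and 100% = reference agonist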
Target sequence (P35372 whole entry, looked up): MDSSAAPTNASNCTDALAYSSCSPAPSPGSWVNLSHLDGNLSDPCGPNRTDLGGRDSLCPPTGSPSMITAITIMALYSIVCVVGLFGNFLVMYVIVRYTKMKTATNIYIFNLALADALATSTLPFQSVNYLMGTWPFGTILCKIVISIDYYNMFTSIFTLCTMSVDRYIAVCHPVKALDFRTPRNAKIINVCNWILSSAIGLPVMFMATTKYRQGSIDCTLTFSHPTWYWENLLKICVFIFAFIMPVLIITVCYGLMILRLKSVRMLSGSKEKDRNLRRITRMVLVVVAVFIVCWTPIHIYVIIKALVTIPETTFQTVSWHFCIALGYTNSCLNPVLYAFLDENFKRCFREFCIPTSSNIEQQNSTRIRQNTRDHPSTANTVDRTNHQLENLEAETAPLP
Target sequence (P41143 whole entry, looked up): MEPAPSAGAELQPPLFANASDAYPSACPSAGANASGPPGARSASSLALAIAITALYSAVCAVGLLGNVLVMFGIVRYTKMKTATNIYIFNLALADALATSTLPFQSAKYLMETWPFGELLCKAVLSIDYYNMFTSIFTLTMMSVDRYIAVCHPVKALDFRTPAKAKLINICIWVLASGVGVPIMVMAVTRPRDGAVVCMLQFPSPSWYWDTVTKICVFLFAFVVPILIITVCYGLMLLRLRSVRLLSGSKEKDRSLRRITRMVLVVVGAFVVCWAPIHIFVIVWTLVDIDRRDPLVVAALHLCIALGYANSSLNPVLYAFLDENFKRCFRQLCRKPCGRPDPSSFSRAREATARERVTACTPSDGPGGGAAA
pCIP destab – compounds decreasing mouse p/CIP protein stability; Q05BA5; F442A p/CIP-EGFP cells, EGFP fluorescence, 16 h; decrease of EGFP signal, % at 10 µM; 0.01% of 290,000 active; AID 1984;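 active = EGFP signal decrease of at least 30% at 10 µM or well 3 SD below plate mean, unless failing retest; inactive = the rest, including hits failing retest or dose response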
MOR-DOR inv ag – inverse agonists of human mu-delta opioid receptor heterodimerization; AID 504357; cell-based MOR-DOR heterodimer luminescence, inverse agonism; 0.21% of 340,000 active; inhibition, % at 9.3 µM; in the data active = inhibition above about 22%, passing the limit was not always enough;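 also: 0% = cells with DMSO and 100% = wells without cells with DMSO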
MIN6 prolif – induces beta-cell replication in MIN6 cells. MIN6 cells proliferation, ATPlite luminescence, 48 h; cells starved in 0.2% serum; 100% = growth in 10% serum. proliferation, % at 10 µM. 0.29% of 330,000 active. AID 2380;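 active = compounds whose signal lies at least 3.5 SD above the mean of all wells on their plate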;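 also: 0% = DMSO-treated cells in low-serum medium and 100% = 10% serum control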
HTR5A inv ag – counter-screen for OPRM1-OPRD1 inverse agonists: human HTR5A inverse agonism; HTR5A cell line, luminescence; inhibition, % at 9.3 µM; 0.083% of 340,000 active; AID 504634; in the data active = inhibition mostly above about 23%, no sharp cut-off; inactive = mostly below about 18%;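 also: 0% = cells with DMSO and 100% = no-cell wells with DMSO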
Starred values were filed as active, the others as inactive. Sampled rows, rich in hits. Any-hit rate of the full collection: about 1.4%.

Results for O=C(c1cccc(C(F)(F)F)c1)C1CCCN(Cc2cccc(OCCO)c2)C1 (stereo unspecified) ?
HTR5A ag: 12.7*; MOR-DOR ag: 2.0; pCIP destab: 7.2; MOR-DOR inv ag: -10.4; MIN6 prolif: -1.8; HTR5A inv ag: -33.2

Results for CC(O)(Cc1cccnc1)c1cccs1 (stereo unspecified) ?
HTR5A ag: -1.0; MOR-DOR ag: -0.4; MOR-DOR inv ag: 2.1; HTR5A inv ag: 3.8

Results for COCc1cc(CN2CCCC(C(=O)c3cccc(C(F)(F)F)c3)C2)ccc1OC (stereo unspecified) ?
HTR5A ag: -0.3; MOR-DOR ag: 4.4; pCIP destab: -3.0; MOR-DOR inv ag: -22.5; MIN6 prolif: -2.7; HTR5A inv ag: 0.9

Results for CCCC(c1nnnn1Cc1cccs1)N1CCN(C)CC1 (stereo unspecified) ?
HTR5A ag: 0.6; MOR-DOR ag: -1.8; pCIP destab: -18.1; MOR-DOR inv ag: 9.2; MIN6 prolif: 0.8; HTR5A inv ag: -1.6

What do the screens show for `O=C(COC(=O)c1cccnc1)Nc1ccccc1`?
HTR5A ag: 2.8; MOR-DOR ag: -2.6; pCIP destab: 1.1; MOR-DOR inv ag: 12.2; MIN6 prolif: 0.0; HTR5A inv ag: -8.1

How did CC(C)(C)c1cc(CCC(=O)NN)cc(C(C)(C)C)c1O do in these assays?
HTR5A ag: 12.0*; MOR-DOR ag: -0.3; pCIP destab: -4.0; MOR-DOR inv ag: 1.4; MIN6 prolif: 0.2; HTR5A inv ag: 3.0

How did COc1ccccc1NC(=O)Nc1nnc(C(C)c2ccccc2)s1 (stereo unspecified) do in these assays?
HTR5A ag: 11.5*; MOR-DOR ag: 4.1; pCIP destab: -3.2; MOR-DOR inv ag: -19.2; MIN6 prolif: -4.3; HTR5A inv ag: -42.4

What do the screens show for `CCn1cc(C(=O)NC(=S)Nc2ccccc2Br)cn1`?
HTR5A ag: -3.7; MOR-DOR ag: 0.6; pCIP destab: -13.6; MOR-DOR inv ag: -2.5; MIN6 prolif: 5.2; HTR5A inv ag: 9.5

Results for CCOC(=O)c1c(NC(=O)CC(C)C)sc(C(C)=O)c1C ?
HTR5A ag: 5.5; MOR-DOR ag: 5.5; pCIP destab: 4.0; MOR-DOR inv ag: -32.1; MIN6 prolif: -0.8; HTR5A inv ag: -26.6

Results for Cc1ccc(OCCCC(=O)Nc2nc3ccccc3[nH]2)cc1 ?
HTR5A ag: -4.0; MOR-DOR ag: 0.6; pCIP destab: 2.2; MOR-DOR inv ag: -2.9; MIN6 prolif: -1.1; HTR5A inv ag: 11.1

How did CN(C1CCS(=O)(=O)C1)S(=O)(=O)c1ccccc1[N+](=O)[O-] (stereo unspecified) do in these assays?
HTR5A ag: 11.1*; MOR-DOR ag: -0.1; pCIP destab: -5.3; MOR-DOR inv ag: 0.6; MIN6 prolif: 2.3; HTR5A inv ag: -30.6

What do the screens show for `Cc1ccc(NC(=O)COc2cccc(C)c2C)cc1S(=O)(=O)N1CCCCCC1`?
HTR5A ag: 11.2*; MOR-DOR ag: 1.6; MOR-DOR inv ag: -8.5; MIN6 prolif: -4.9; HTR5A inv ag: -30.4

Results for O=C(CC1SC(N2CCOCC2)=NC1=O)Nc1ccc(Cl)c(C(F)(F)F)c1 (stereo unspecified) ?
HTR5A ag: -2.7; MOR-DOR ag: -2.4; MOR-DOR inv ag: 12.4; MIN6 prolif: -3.4; HTR5A inv ag: 9.8

Results for COc1ccc(C(=O)/C(=C\c2ccco2)N2C=CC=CC2=C(C#N)C#N)cc1 ?
HTR5A ag: -2.7; MOR-DOR ag: -5.4; pCIP destab: -17.0; MOR-DOR inv ag: 32.9*; MIN6 prolif: -5.6; HTR5A inv ag: 7.1

How did O=S(=O)(c1ccc(Cl)cc1)N(CCCN1CCOCC1)Cc1cccs1 do in these assays?
HTR5A ag: 10.6*; MOR-DOR ag: -2.5; pCIP destab: -3.3; MOR-DOR inv ag: 13.3; MIN6 prolif: 2.1; HTR5A inv ag: 5.8

How did OCCCNCc1ccc(N(c2ccccc2)c2ccccc2)cc1 do in these assays?
HTR5A ag: 3.1; MOR-DOR ag: 3.8; pCIP destab: -10.7; MOR-DOR inv ag: -31.1; MIN6 prolif: -4.3; HTR5A inv ag: -12.4

How did CSc1ccc(/C=C/C(=O)OCC(=O)c2ccc[nH]2)cc1 do in these assays?
HTR5A ag: 13.1*; MOR-DOR ag: 1.3; MOR-DOR inv ag: -4.7; MIN6 prolif: 0.9; HTR5A inv ag: 12.9

How did COc1ccccc1OCCC(=O)OCC(=O)Nc1ccc2c(c1)OCCO2 do in these assays?
HTR5A ag: 8.6*; MOR-DOR ag: -3.5; MOR-DOR inv ag: 18.1; MIN6 prolif: -0.2; HTR5A inv ag: -35.4

How did CP(C)(=O)CCP(=O)(c1ccccc1)c1ccccc1 do in these assays?
HTR5A ag: 3.5; MOR-DOR ag: -0.9; pCIP destab: -10.4; MOR-DOR inv ag: 4.8; MIN6 prolif: 0.0; HTR5A inv ag: -12.1

Results for CC(=O)N1N=C(c2cccs2)CC1c1cccc([N+](=O)[O-])c1 (stereo unspecified) ?
HTR5A ag: -11.9; MOR-DOR ag: -8.3; pCIP destab: -11.4; MOR-DOR inv ag: 38.2*; MIN6 prolif: 1.7; HTR5A inv ag: 32.6*

How did Cc1ccc(NC(=O)COC(=O)C2(C)CC2(Cl)Cl)cc1S(=O)(=O)N1CCOCC1 (stereo unspecified) do in these assays?
HTR5A ag: -1.6; MOR-DOR ag: -1.1; MOR-DOR inv ag: 5.5; MIN6 prolif: 2.3; HTR5A inv ag: 3.8

What do the screens show for `CN(C)C(=O)CN1C(=O)C2CC=C(Cl)CC2C1=O` (stereo unspecified)?
HTR5A ag: 7.1; MOR-DOR ag: -1.3; pCIP destab: 4.1; MOR-DOR inv ag: 6.9; MIN6 prolif: -1.1; HTR5A inv ag: 12.7

Results for Cc1cccc(OCCCC(=O)Nc2nc3ccccc3[nH]2)c1 ?
HTR5A ag: 10.4*; MOR-DOR ag: 0.0; pCIP destab: 0.0; MOR-DOR inv ag: -0.2; MIN6 prolif: 0.1; HTR5A inv ag: -28.6

Results for CCN(CC)c1nc2ccccc2n2cnnc12 ?
HTR5A ag: 13.0*; MOR-DOR ag: 0.3; pCIP destab: -15.9; MOR-DOR inv ag: -1.5; MIN6 prolif: 1.8; HTR5A inv ag: 15.2

How did CCCn1c2c(c(O)c(C(=O)Nc3nc(C)cs3)c1=O)CCCC2 do in these assays?
pCIP destab: -3.4

What do the screens show for `CCCOC(=O)c1cccc(Nc2nc(-c3cccnc3)nc3ccccc23)c1`?
HTR5A ag: 14.1*; MOR-DOR ag: 4.8; pCIP destab: -4.2; MOR-DOR inv ag: -22.2; MIN6 prolif: -5.6; HTR5A inv ag: -78.6

How did Cc1ccc(S(=O)(=O)NN=C2C3CC4CC(C3)CC2C4)cc1[N+](=O)[O-] do in these assays?
HTR5A ag: 12.4; MOR-DOR ag: -0.4; pCIP destab: -1.3; MOR-DOR inv ag: 2.0; MIN6 prolif: -2.1; HTR5A inv ag: -58.1

Bioassay records deposited in PubChem BioAssay by several laboratories.
